# Compounds without any hit were thinned out: in the full panel of roughly 79,000, 15% have a hit. Values without a mark were called inactive. Activity calls are given as the source filed them. Cut-off read from the data, not from the text of the source: active = growth inhibition above about 70%; inactive = the rest.
# What was measured:
# [1] = NCI Yeast Anticancer Drug Screen. Data for the rad52 strain (AID 147);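 note: 0% = growth of vehicle-treated control cultures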; settings: S. cerevisiae rad52 mutant growth inhibition, active compounds read high
# Procedure, shortened: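 Compounds are applied to a genetically defined yeast strain lacking normal DNA damage repair, and inhibition of growth is expressed relative to cultures given vehicle only.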
# [2] = NCI Yeast Anticancer Drug Screen. Data for the wt1 strain (AID 149);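 note: 0% = growth of vehicle-treated wt1 cultures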; settings: S. cerevisiae wt1 strain (SPY 50644) growth inhibition, active compounds read high
# Procedure, shortened: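 Yeast wt1 strain exposed to compounds; growth inhibition measured relative to vehicle-treated controls.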
# [3] = NCI Yeast Anticancer Drug Screen. Data for the rad50EPP+ strain (AID 151);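 note: 0% = growth of vehicle-treated control cultures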; settings: S. cerevisiae rad50 mutant strain, active compounds read high
# Procedure, shortened: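 Compounds were applied to the rad50EPP+ yeast strain, which bears a defined DNA repair alteration, and growth inhibition was determined relative to vehicle-treated cultures.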
# [4] = NCI Yeast Anticancer Drug Screen. Data for the rad50 strain (AID 155);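 note: 0% = growth of vehicle-only cultures of the same strain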; settings: S. cerevisiae rad50 strain growth inhibition, active compounds read high
# Procedure, shortened: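 Yeast carrying a defined DNA repair defect were exposed to test compounds, and growth was compared with vehicle-treated controls to give percent inhibition.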
# [5] = NCI Yeast Anticancer Drug Screen. Data for the mec2-1 strain (AID 157); settings: S. cerevisiae mec2-1 strain, active compounds read high
# Procedure, shortened: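 Strain: mec2-1 (DNA repair/cell cycle alteration). Compound exposure, then growth measured; inhibition expressed relative to vehicle.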
# [6] = NCI Yeast Anticancer Drug Screen. Data for the rad14 strain (AID 159);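 note: 0% = growth of vehicle-treated control cultures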; settings: S. cerevisiae rad14 strain growth inhibition, active compounds read high
# Procedure, shortened: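 Yeast cells carrying a defined DNA-repair defect were exposed to compounds, and growth inhibition was calculated relative to vehicle-treated control cultures.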
# [7] = NCI Yeast Anticancer Drug Screen. Data for the sgs1 mgt1 strain (AID 161);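 note: 0% = growth of cultures given vehicle only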; settings: S. cerevisiae sgs1 mgt1 strain, active compounds read high
# Procedure, shortened: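 Mutant yeast exposed to compound; growth scored against vehicle-only wells.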
# [8] = NCI Yeast Anticancer Drug Screen. Data for the CLN2oe strain (AID 163);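 note: 0% = growth of vehicle-only control cultures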; settings: S. cerevisiae CLN2oe strain, active compounds read high
# Procedure, shortened: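 Growth of a genetically modified yeast strain is measured after compound exposure and compared with cultures given vehicle alone.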
# [9] = NCI Yeast Anticancer Drug Screen. Data for the cln2 rad14 strain (AID 165);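 note: 0% = growth equal to vehicle treated cultures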; settings: S. cerevisiae cln2 rad14 strain, active compounds read high
# Procedure, shortened: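 Compounds are applied to the cln2 rad14 yeast strain, and growth is then compared with that of vehicle-treated cultures to give inhibition.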
# [10] = NCI Yeast Anticancer Drug Screen. Data for the bub3 strain (AID 167); settings: S. cerevisiae bub3 mutant strain, active compounds read high
# Procedure, shortened: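 Compounds were applied to a genetically altered yeast strain carrying a cell-cycle control defect. Growth inhibition was scored against vehicle-treated controls.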
# [11] = NCI Yeast Anticancer Drug Screen. Data for the wt2 strain (AID 169);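 note: 0% = growth of vehicle-treated yeast cultures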; settings: S. cerevisiae wt2 strain growth inhibition, active compounds read high
# Procedure, shortened: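 This strain belongs to a panel of yeast strains with defined genetic alterations in DNA damage repair or cell cycle control. Compounds are applied, and growth inhibition is measured against vehicle-treated cultures.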
# [12] = NCI Yeast Anticancer Drug Screen. Data for the mlh1 strain (AID 171);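 note: 0% = growth of vehicle-treated control cultures of the same strain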; settings: S. cerevisiae mlh1 strain growth inhibition, active compounds read high
# Procedure, shortened: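 Growth of the mutant yeast strain after compound exposure, expressed as inhibition relative to vehicle-only controls.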
# [13] = NCI Yeast Anticancer Drug Screen. Data for the sgs1 strain (AID 173);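 note: 0% = growth of vehicle-only control cultures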; settings: S. cerevisiae sgs1 mutant, active compounds read high
# Procedure, shortened: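 Growth of a yeast strain bearing a defined genetic alteration is measured after compound treatment. Inhibition is expressed relative to vehicle-only controls.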
# [14] = NCI Yeast Anticancer Drug Screen. Data for the mlh1 rad18 strain (AID 175); settings: S. cerevisiae mlh1 rad18 strain growth inhibition, active compounds read high
# Procedure, shortened: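 Read-out is yeast growth inhibition, calculated against vehicle-only controls. The compound was applied to a strain engineered with DNA damage repair alterations.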
# [15] = NCI Yeast Anticancer Drug Screen. Data for the rad18 strain (AID 177); settings: S. cerevisiae rad18 mutant growth inhibition, active compounds read high
# Procedure, shortened: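 Growth of the mutant yeast strain after compound exposure, normalised to vehicle-only cultures.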
# [16] = at 5.0 µM (retest, dose inferred, filed as 0.5)
# [17] = at 50.0 µM (retest, dose inferred, filed as 5.0)
compound,measurement,setting,value
CCOC(=O)[C@H]1Nc2ccc(OC)cc2C2c3ccccc3CC21 (stereo partly drawn),growth inhibition,[1]; at 1.2 µM,-22%
same,growth inhibition,[1]; at 3.7 µM,-27%
same,growth inhibition,[1]; at 11.0 µM,-20%
same,growth inhibition,[1]; at 33.0 µM,57%
same,growth inhibition,[1]; at 100.0 µM,90% (active)
same,growth inhibition,[2]; at 1.2 µM,-29%
same,growth inhibition,[2]; at 3.7 µM,-27%
same,growth inhibition,[2]; at 11.0 µM,-25%
same,growth inhibition,[2]; at 33.0 µM,50%
same,growth inhibition,[2]; at 100.0 µM,90% (active)
same,growth inhibition,[3]; at 1.2 µM,-25%
same,growth inhibition,[3]; at 3.7 µM,-19%
same,growth inhibition,[3]; at 11.0 µM,-23%
same,growth inhibition,[3]; at 33.0 µM,10%
same,growth inhibition,[3]; at 100.0 µM,4%
same,growth inhibition,[4]; at 1.2 µM,-21%
same,growth inhibition,[4]; at 3.7 µM,-12%
same,growth inhibition,[4]; [16],19%
same,growth inhibition,[4]; at 11.0 µM,-19%
same,growth inhibition,[4]; at 33.0 µM,34%
same,growth inhibition,[4]; [17],9%
same,growth inhibition,[4]; at 50.0 µM,70% (active)
same,growth inhibition,[4]; at 100.0 µM,91% (active)
same,growth inhibition,[5]; at 1.2 µM,-48%
same,growth inhibition,[5]; at 3.7 µM,-21%
same,growth inhibition,[5]; [16],-9%
same,growth inhibition,[5]; at 11.0 µM,-48%
same,growth inhibition,[5]; at 33.0 µM,29%
same,growth inhibition,[5]; [17],13%
same,growth inhibition,[5]; at 50.0 µM,34.1%
same,growth inhibition,[5]; at 100.0 µM,88% (active)
same,growth inhibition,[6]; at 1.2 µM,-54%
same,growth inhibition,[6]; at 3.7 µM,-49%
same,growth inhibition,[6]; at 11.0 µM,-50%
same,growth inhibition,[6]; at 33.0 µM,0%
same,growth inhibition,[6]; at 100.0 µM,82% (active)
same,growth inhibition,[7]; [16],8%
same,growth inhibition,[7]; [17],53%
same,growth inhibition,[7]; at 50.0 µM,55.5%
same,growth inhibition,[8]; at 1.2 µM,-23%
same,growth inhibition,[8]; at 3.7 µM,-28%
same,growth inhibition,[8]; at 11.0 µM,-21%
same,growth inhibition,[8]; at 33.0 µM,39%
same,growth inhibition,[8]; at 100.0 µM,89% (active)
same,growth inhibition,[9]; [16],20%
same,growth inhibition,[9]; [17],37%
same,growth inhibition,[9]; at 50.0 µM,57%
same,growth inhibition,[10]; at 1.2 µM,-26%
same,growth inhibition,[10]; at 3.7 µM,-19%
same,growth inhibition,[10]; [16],4%
same,growth inhibition,[10]; at 11.0 µM,-27%
same,growth inhibition,[10]; at 33.0 µM,51%
same,growth inhibition,[10]; [17],83% (active)
same,growth inhibition,[10]; at 50.0 µM,53.4%
same,growth inhibition,[10]; at 100.0 µM,90% (active)
same,growth inhibition,[11]; at 1.2 µM,-4%
same,growth inhibition,[11]; at 3.7 µM,-14%
same,growth inhibition,[11]; at 11.0 µM,-7%
same,growth inhibition,[11]; at 33.0 µM,55%
same,growth inhibition,[11]; at 100.0 µM,85% (active)
same,growth inhibition,[12]; at 1.2 µM,-29%
same,growth inhibition,[12]; at 3.7 µM,-21%
same,growth inhibition,[12]; at 11.0 µM,-38%
same,growth inhibition,[12]; at 33.0 µM,46%
same,growth inhibition,[12]; at 100.0 µM,86% (active)
same,growth inhibition,[13]; at 1.2 µM,22%
same,growth inhibition,[13]; at 3.7 µM,15%
same,growth inhibition,[13]; at 11.0 µM,24%
same,growth inhibition,[13]; at 33.0 µM,71% (active)
same,growth inhibition,[13]; at 100.0 µM,90% (active)
same,growth inhibition,[14]; [16],-13%
same,growth inhibition,[14]; [17],34%
same,growth inhibition,[14]; at 50.0 µM,60.4%
same,growth inhibition,[15]; at 1.2 µM,1%
same,growth inhibition,[15]; at 3.7 µM,-9%
same,growth inhibition,[15]; at 11.0 µM,3%
same,growth inhibition,[15]; at 33.0 µM,56%
same,growth inhibition,[15]; at 100.0 µM,93% (active)
